# According to paper PMC7862700, “An all-to-all approach to the identification of sequence-specific readers for epigenetic DNA modifications on cytosine”:
# Experiments:
# Experiment in all cases: DAPPL (digital affinity profiling via proximity ligation, sequencing); 10 mM Tris-HCl pH 7.5, 50 mM NaCl, 1 mM DTT, 4% glycerol, room temperature, 30 min; GST-TFs on glutathione beads, 16-mer random dsDNA library, 0.1% formaldehyde crosslink after washing; high values mean tight binding
# Details in all cases: protein: recombinant; tags: N-terminal GST; dsDNA, one strand shown
# FLI1 = molecular target: T1, FLI1 (Homo sapiens, UniProt Q01543 1-452)
# T1 sequence: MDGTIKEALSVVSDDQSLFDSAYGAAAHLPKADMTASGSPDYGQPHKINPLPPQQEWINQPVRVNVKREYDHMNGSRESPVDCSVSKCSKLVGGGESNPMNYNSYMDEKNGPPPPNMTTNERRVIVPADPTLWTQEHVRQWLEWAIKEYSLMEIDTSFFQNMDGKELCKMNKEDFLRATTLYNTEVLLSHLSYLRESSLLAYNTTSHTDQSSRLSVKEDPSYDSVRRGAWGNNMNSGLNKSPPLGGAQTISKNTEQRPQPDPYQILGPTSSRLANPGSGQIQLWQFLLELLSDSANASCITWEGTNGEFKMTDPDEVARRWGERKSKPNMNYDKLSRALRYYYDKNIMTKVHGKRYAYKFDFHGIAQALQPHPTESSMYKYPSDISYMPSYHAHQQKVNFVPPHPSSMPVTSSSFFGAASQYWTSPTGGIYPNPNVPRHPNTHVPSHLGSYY
# Outline: (§1)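 The binding signal reported is, for every hexamer, its read frequency for a factor over its read frequency for the tag-only sample. Reads came from pools of yeast-expressed, GST-fused human transcription factors on glutathione beads, barcoded with DNA and mixed with that sample, which were incubated with 200 nmole of a random double-stranded 16-mer DNA library in Tris/NaCl/DTT/glycerol buffer at room temperature for 30 min. After washing, the pools were crosslinked with 0.1% formaldehyde, proximity-ligated with BsaI/T4 ligase for 1 h at 37 °C, PCR-amplified and sequenced on an Illumina NextSeq500.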
# ELK1 = molecular target: T2, ELK1 (Homo sapiens, UniProt P19419 1-428)
# T2 sequence: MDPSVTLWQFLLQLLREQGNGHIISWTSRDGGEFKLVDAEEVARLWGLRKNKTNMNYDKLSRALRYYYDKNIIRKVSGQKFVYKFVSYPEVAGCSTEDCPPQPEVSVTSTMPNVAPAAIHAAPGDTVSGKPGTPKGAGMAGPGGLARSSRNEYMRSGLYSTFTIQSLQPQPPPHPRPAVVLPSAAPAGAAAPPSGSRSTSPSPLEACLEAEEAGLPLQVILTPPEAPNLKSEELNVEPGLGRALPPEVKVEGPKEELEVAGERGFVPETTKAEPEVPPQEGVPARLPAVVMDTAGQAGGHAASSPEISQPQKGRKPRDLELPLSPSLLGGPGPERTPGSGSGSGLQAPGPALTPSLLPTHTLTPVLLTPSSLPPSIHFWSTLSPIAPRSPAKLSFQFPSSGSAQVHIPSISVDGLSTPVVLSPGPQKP
# Outline: as §1
# GABPA = molecular target: T3, GABPA (Homo sapiens, UniProt Q06546 1-454)
# T3 sequence: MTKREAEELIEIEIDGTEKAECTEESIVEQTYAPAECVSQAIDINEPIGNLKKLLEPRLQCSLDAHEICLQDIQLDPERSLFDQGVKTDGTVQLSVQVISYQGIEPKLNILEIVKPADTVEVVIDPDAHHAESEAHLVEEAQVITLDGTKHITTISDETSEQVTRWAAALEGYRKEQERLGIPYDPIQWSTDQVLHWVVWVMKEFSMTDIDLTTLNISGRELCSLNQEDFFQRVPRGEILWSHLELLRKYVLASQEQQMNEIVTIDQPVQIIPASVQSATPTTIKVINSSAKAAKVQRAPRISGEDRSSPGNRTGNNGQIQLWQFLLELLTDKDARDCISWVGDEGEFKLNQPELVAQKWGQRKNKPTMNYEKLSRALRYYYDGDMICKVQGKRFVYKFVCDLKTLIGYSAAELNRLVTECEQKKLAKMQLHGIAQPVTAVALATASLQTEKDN
# Outline: as §1
# ERG = molecular target: T4, ERG (Homo sapiens, UniProt P11308 1-479)
# T4 sequence: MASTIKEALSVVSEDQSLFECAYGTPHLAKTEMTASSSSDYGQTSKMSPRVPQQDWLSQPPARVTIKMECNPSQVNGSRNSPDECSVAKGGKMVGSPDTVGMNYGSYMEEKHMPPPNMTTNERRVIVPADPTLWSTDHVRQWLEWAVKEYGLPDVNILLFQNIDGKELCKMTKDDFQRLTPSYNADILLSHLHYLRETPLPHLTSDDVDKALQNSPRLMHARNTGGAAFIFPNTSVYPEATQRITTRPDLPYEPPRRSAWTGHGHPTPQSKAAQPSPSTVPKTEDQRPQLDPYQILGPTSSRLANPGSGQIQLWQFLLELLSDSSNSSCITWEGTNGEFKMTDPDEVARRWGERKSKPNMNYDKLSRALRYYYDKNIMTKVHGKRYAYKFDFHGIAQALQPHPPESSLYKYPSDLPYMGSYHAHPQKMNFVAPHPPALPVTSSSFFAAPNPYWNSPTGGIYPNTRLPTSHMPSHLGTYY
# Outline: as §1
# ELF1 = ELF1 (Homo sapiens, UniProt P32519 1-619)
# Outline: as §1
# EHF = molecular target: T5, EHF (Homo sapiens, UniProt Q9NZC4 1-300)
# T5 sequence: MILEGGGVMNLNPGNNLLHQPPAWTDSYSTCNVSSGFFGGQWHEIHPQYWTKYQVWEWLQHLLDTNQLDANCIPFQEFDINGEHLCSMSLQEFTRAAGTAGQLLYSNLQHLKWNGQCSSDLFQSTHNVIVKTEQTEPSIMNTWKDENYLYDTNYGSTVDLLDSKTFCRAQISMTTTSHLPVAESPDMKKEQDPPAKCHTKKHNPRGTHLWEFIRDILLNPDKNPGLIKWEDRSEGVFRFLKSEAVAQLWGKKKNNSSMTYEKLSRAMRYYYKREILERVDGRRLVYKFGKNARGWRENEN
# Outline: as §1
# SPI1 = SPI1 (Homo sapiens, UniProt P17947 1-270)
# Outline: as §1
# SPIB = SPIB (Homo sapiens, UniProt Q01892 1-262)
# Outline: as §1
# ELK3 = molecular target: T6, ELK3 (Homo sapiens, UniProt P41970 1-407)
# T6 sequence: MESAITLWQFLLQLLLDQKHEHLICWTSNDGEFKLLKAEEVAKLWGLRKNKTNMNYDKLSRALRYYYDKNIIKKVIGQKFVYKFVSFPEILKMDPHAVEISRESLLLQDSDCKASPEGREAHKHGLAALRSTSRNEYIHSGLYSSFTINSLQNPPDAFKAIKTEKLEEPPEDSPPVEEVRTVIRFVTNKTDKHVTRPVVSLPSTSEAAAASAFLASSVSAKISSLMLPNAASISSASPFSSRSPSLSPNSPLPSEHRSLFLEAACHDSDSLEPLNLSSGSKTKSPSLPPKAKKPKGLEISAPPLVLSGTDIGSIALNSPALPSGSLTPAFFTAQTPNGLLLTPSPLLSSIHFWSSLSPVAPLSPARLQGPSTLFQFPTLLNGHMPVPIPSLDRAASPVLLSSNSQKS
# Outline: as §1
# Chain of ELF1 (P32519 whole entry): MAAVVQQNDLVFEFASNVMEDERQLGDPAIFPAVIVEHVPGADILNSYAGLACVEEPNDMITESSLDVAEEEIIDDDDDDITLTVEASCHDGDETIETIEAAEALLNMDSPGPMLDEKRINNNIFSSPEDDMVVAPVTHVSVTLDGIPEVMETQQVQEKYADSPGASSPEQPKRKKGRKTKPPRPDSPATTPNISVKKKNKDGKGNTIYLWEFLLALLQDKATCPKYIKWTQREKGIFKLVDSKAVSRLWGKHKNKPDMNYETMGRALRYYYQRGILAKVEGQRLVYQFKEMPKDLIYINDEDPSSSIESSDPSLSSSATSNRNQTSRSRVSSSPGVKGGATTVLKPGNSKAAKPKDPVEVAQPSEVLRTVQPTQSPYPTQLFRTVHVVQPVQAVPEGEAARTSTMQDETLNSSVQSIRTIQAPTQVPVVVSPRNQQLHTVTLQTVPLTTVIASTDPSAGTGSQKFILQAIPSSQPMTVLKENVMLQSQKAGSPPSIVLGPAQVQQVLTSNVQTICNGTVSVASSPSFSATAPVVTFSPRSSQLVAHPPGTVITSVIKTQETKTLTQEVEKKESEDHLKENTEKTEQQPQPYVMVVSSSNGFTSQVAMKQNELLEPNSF
# Chain of SPIB (Q01892 whole entry): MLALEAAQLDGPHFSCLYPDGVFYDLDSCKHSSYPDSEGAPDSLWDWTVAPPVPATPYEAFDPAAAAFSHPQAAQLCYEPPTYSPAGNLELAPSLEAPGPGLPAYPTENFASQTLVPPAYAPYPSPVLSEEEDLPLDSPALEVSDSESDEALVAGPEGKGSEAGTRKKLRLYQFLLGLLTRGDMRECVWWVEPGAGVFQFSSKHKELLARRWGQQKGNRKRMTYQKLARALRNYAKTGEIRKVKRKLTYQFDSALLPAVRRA
Sequence,binding signal (FLI1),binding signal (ELK1),binding signal (GABPA),binding signal (ERG),binding signal (ELF1),binding signal (EHF),binding signal (SPI1),binding signal (SPIB),binding signal (ELK3)
TTAAAG,"1.17 fold enrichment (6-mer frequency, TF over GST control)","1.11 fold enrichment (6-mer frequency, TF over GST control)","1.26 fold enrichment (6-mer frequency, TF over GST control)","1.1 fold enrichment (6-mer frequency, TF over GST control)","1.19 fold enrichment (6-mer frequency, TF over GST control)","1.18 fold enrichment (6-mer frequency, TF over GST control)","1.12 fold enrichment (6-mer frequency, TF over GST control)","1.19 fold enrichment (6-mer frequency, TF over GST control)","1.09 fold enrichment (6-mer frequency, TF over GST control)"
GTAATA,"1.12 fold enrichment (6-mer frequency, TF over GST control)","1.21 fold enrichment (6-mer frequency, TF over GST control)","1.09 fold enrichment (6-mer frequency, TF over GST control)","1.15 fold enrichment (6-mer frequency, TF over GST control)","1.15 fold enrichment (6-mer frequency, TF over GST control)","1.2 fold enrichment (6-mer frequency, TF over GST control)","1.11 fold enrichment (6-mer frequency, TF over GST control)","1.24 fold enrichment (6-mer frequency, TF over GST control)","1.01 fold enrichment (6-mer frequency, TF over GST control)"
TCAACC,"1.23 fold enrichment (6-mer frequency, TF over GST control)","1.24 fold enrichment (6-mer frequency, TF over GST control)","1.22 fold enrichment (6-mer frequency, TF over GST control)","1.14 fold enrichment (6-mer frequency, TF over GST control)","1.16 fold enrichment (6-mer frequency, TF over GST control)","1.15 fold enrichment (6-mer frequency, TF over GST control)","1.16 fold enrichment (6-mer frequency, TF over GST control)","1.17 fold enrichment (6-mer frequency, TF over GST control)","1.32 fold enrichment (6-mer frequency, TF over GST control)"
ATTTAA,"1.24 fold enrichment (6-mer frequency, TF over GST control)","1.12 fold enrichment (6-mer frequency, TF over GST control)","1.14 fold enrichment (6-mer frequency, TF over GST control)","1.14 fold enrichment (6-mer frequency, TF over GST control)","1.22 fold enrichment (6-mer frequency, TF over GST control)","1.2 fold enrichment (6-mer frequency, TF over GST control)","1.16 fold enrichment (6-mer frequency, TF over GST control)","1.15 fold enrichment (6-mer frequency, TF over GST control)","1.28 fold enrichment (6-mer frequency, TF over GST control)"
ATATAG,"1.15 fold enrichment (6-mer frequency, TF over GST control)","1.17 fold enrichment (6-mer frequency, TF over GST control)","1.29 fold enrichment (6-mer frequency, TF over GST control)","1.19 fold enrichment (6-mer frequency, TF over GST control)","1.17 fold enrichment (6-mer frequency, TF over GST control)","1.22 fold enrichment (6-mer frequency, TF over GST control)","1.2 fold enrichment (6-mer frequency, TF over GST control)","1.2 fold enrichment (6-mer frequency, TF over GST control)","1.23 fold enrichment (6-mer frequency, TF over GST control)"
TTATTT,"1.4 fold enrichment (6-mer frequency, TF over GST control)","1.42 fold enrichment (6-mer frequency, TF over GST control)","1.33 fold enrichment (6-mer frequency, TF over GST control)","1.44 fold enrichment (6-mer frequency, TF over GST control)","1.3 fold enrichment (6-mer frequency, TF over GST control)","1.35 fold enrichment (6-mer frequency, TF over GST control)","1.44 fold enrichment (6-mer frequency, TF over GST control)","1.37 fold enrichment (6-mer frequency, TF over GST control)","1.33 fold enrichment (6-mer frequency, TF over GST control)"
AAGTTC,"1.36 fold enrichment (6-mer frequency, TF over GST control)","1.36 fold enrichment (6-mer frequency, TF over GST control)","1.47 fold enrichment (6-mer frequency, TF over GST control)","1.36 fold enrichment (6-mer frequency, TF over GST control)","1.34 fold enrichment (6-mer frequency, TF over GST control)","1.35 fold enrichment (6-mer frequency, TF over GST control)","1.54 fold enrichment (6-mer frequency, TF over GST control)","1.51 fold enrichment (6-mer frequency, TF over GST control)","1.36 fold enrichment (6-mer frequency, TF over GST control)"
